Source: PubChem BioAssay
G9a inh = G9a (human) methyltransferase inhibition; Q96KQ7; G9a H3K9 monomethylation, AlphaScreen, 2 h; Potency, µM (series often up to 102 µM), inactives show at the top dose activity, negative = inhibition, usual class: inhibitors; actives 8.8% (n = 350,000); note: % is set by controls: 0 for no effect and ±100 for the full control effect; nearly all actives have a fitted effect of over 75% in size
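Enzyme 20 nM + cpd, 15 min RT; add b-H3K9 pep 500 nM / SAM 20 uM; 2 h RT; anti-H3K9me1 Ab 0.5 ug/mL + SA donor / anti-rabbit acceptor beads 20 ug/mL each, 10 min; AlphaScreen read.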
GLS inhibitor = blocks human kidney-isoform glutaminase activity | O94925 | GLS enzymatic activity, qHTS titration | Potency, µM (top dose mostly 45.5 µM), inactives show at the top dose activity change, negative = inhibition, most hits filed as inhibitors | actives 0.21% (n = 410,000); note: % is set by controls: 0 for no effect and ±100 for the full control effect
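Assay buffer: 45 mM KH2PO4 pH 8.2, 0.02% Tween-20. hKGA acts on L-glutamine (1 mM solution added); product glutamate is reported by an oxidase/peroxidase Amplex Red coupling, with fluorescence taken at baseline and 30 min.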
HP1b binding inh = HP1-beta chromodomain-methylated histone interaction inhibition; AlphaScreen HP1-beta / biotin-H3K9me3 peptide binding; Potency, µM (doses to about 114 µM), for inactives: top-dose activity change, negative = inhibition, hits mostly inhibitors; actives 0.56% (n = 390,000); note: nearly all actives have a fitted effect of over 70% in size
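AlphaScreen: HP1-beta (50 nM) preformed 30 min with biotin-H3(1-18)K9me3 peptide (50 nM) in PBS pH 7.4, 0.01% Tween-20. Compound added for 30 min at RT, then streptavidin donor/nickel chelate acceptor beads (10 ug/mL) for 30 min.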
L3MBTL1 inh = blocks human L3MBTL1. Q9Y468. AlphaScreen L3MBTL1–H3K9me1 peptide binding. Potency, µM (doses to about 57.1 µM), without a hit: top-dose activity, negative = inhibition, hits mostly inhibitors. actives 0.66% (n = 230,000). AID 485360; note: % is set by controls: 0 for no effect and ±100 for the full control effect; nearly all actives have a fitted effect of over 60% in size
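AlphaScreen assay: L3MBTL1 (50 nM final) was preincubated 30 min at room temperature with biotinylated H3(1-15)K9me1 peptide (75 nM final), then 30 min with library compounds; streptavidin donor and nickel chelate acceptor beads (10 ug/mL final) added, 30 min dark.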
JMJD2A Tudor = blocks the human JMJD2A Tudor domain; actives 4.4% (n = 390,000); AlphaScreen JMJD2A-Tudor / H3K4me3 peptide binding; Potency, µM (series often up to 114 µM), for inactives: at the highest dose activity change, negative = inhibition, usual class: inhibitors; note: % is set by controls: 0 for no effect and ±100 for the full control effect; nearly all actives have a fitted effect of over 50% in size
BAZ2B block = inhibitors of human BAZ2B bromodomain. Q9UIF8. AlphaScreen BAZ2B-H3K14Ac peptide displacement. Potency, µM (series often up to 114 µM), without a hit: at the highest dose activity change, negative = inhibition, actives largely listed as inhibitors. actives 4.4% (n = 360,000). AID 504333; note: % is set by controls: 0 for no effect and ±100 for the full control effect; nearly all actives have a fitted effect of over 60% in size
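AlphaScreen luminescence quantifies BAZ2B engagement of H3K14Ac peptide; the protein and biotinylated peptide are both at 50 nM final, buffer PBS pH 7.4 with 0.01% Tween-20, all steps at room temperature.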
An asterisk follows results filed as active; [ ] = another dose, or the depositor's remark. An excerpt weighted towards active compounds, which were near 10% of everything screened. Calls come from the whole dose curve; as a rule, active = well fitted curve in the direction sought with a large enough effect; inconclusive = small, poorly fitted or top-dose-only effect, or another doubt; inactive = no such curve, though single readings can be large; an effect the other way counts as inactive or inconclusive. Potency is the fitted concentration of half-maximal effect.

`NC(=O)c1ccc(/C=N/O)nc1` gave G9a inh 3.5µM*, GLS inhibitor 30%, HP1b binding inh 21%, L3MBTL1 inh inconclusive, JMJD2A Tudor 18µM* and BAZ2B block 32µM*.
`CCOC(=O)C1CCN(c2c(C(=O)c3ccccc3)cnc3ccc(Cl)cc23)CC1` gave G9a inh inconclusive, GLS inhibitor -6%, HP1b binding inh 28%, JMJD2A Tudor -31% and BAZ2B block -38%.
Screening COc1cc2nc(=S)n3[nH]c(COc4ccccc4C)nc3c2cc1OC returned G9a inh -5%[59 µM], GLS inhibitor -14%, HP1b binding inh 21%, L3MBTL1 inh 8%, JMJD2A Tudor -37% and BAZ2B block 6%.
Screening CCCc1c(C(=O)NNc2cccc(Cl)c2)cnn1-c1ccccc1 returned G9a inh 35µM*, GLS inhibitor 17%, HP1b binding inh 9%, L3MBTL1 inh -4%, JMJD2A Tudor inconclusive and BAZ2B block -39%.
Screening Cc1cccc(NC(=O)CSCC(=O)Nc2cc(Cl)ccc2N2CCN(C)CC2)c1 returned G9a inh 79µM*, GLS inhibitor -4%, HP1b binding inh 31%, JMJD2A Tudor -15% and BAZ2B block -14%.
Screening O=c1oc2ccccc2c(O)c1/C=N/c1ncccn1 returned G9a inh -38%, GLS inhibitor 50%, HP1b binding inh 16%, L3MBTL1 inh -9%, JMJD2A Tudor -25% and BAZ2B block 17%.
Screening O=C(c1c2c(nc3ccccc13)C(=O)N(C1CCCCC1)C2)N1CCN(c2ccc(F)cc2)CC1 returned G9a inh -4%[59 µM], GLS inhibitor 8%, HP1b binding inh 15%, JMJD2A Tudor -29% and BAZ2B block -26%.
`CCn1c(=O)c(C(=O)NCCc2ccccc2)c(O)c2ccccc21` gave G9a inh 140%[59 µM], GLS inhibitor 3%, HP1b binding inh 194%, L3MBTL1 inh 55%, JMJD2A Tudor 70% and BAZ2B block 80%.
`CCOC(=O)c1sc(N(Cc2ccccc2)C(=O)CCl)nc1C` gave G9a inh 40µM*, GLS inhibitor -5%, HP1b binding inh 85%, JMJD2A Tudor 12% and BAZ2B block -30%.
`O=C1c2ccccc2C(=O)N1c1cccc(Cl)c1` gave JMJD2A Tudor -13%.
Screening O=[N+]([O-])c1ccc(S(=O)(=O)NCC(c2cccnc2)N2CCc3ccccc3C2)cc1 (stereo not given) returned G9a inh 50µM*, GLS inhibitor -8%, HP1b binding inh 6%, L3MBTL1 inh -6%, JMJD2A Tudor -25% and BAZ2B block inconclusive.
CC(C)(C)c1cc(Cl)ccc1OCCn1ccnc1 was read as GLS inhibitor 8%, HP1b binding inh inconclusive, L3MBTL1 inh -3%, JMJD2A Tudor 5µM* and BAZ2B block 40µM*.
Screening CN1C(=O)c2ccccc2Sc2ccc(NC(=O)N3CCN(c4ccccc4F)CC3)cc21 returned G9a inh -45%[59 µM], GLS inhibitor 1%, HP1b binding inh 7%, JMJD2A Tudor -31% and BAZ2B block -19%.
`O=C(Nc1cc([N+](=O)[O-])ccc1N1CCCC1)c1ccco1` gave G9a inh 50µM*, GLS inhibitor -8%, HP1b binding inh 5%, L3MBTL1 inh 0%, JMJD2A Tudor -16% and BAZ2B block -11%.
For N#Cc1cc(S(=O)(=O)c2ccc(Cl)cc2)c(N)[nH]c1=O the results were G9a inh 50µM*, GLS inhibitor 4%, HP1b binding inh 31%, L3MBTL1 inh 4%, JMJD2A Tudor 2% and BAZ2B block -34%.
`C=CCc1cccc2cc(C(=O)N3CCOCC3)c(=O)oc12` gave G9a inh -47%, GLS inhibitor 8%, HP1b binding inh 27%, L3MBTL1 inh -15%, JMJD2A Tudor -13% and BAZ2B block 5%.
CCOc1ccc(OCC)c(NC(=O)C2CCN(S(=O)(=O)c3ccc(Br)s3)CC2)c1 was read as G9a inh 1%[59 µM], GLS inhibitor 7%, HP1b binding inh 30%, JMJD2A Tudor 2% and BAZ2B block 3%.
For Cc1c(C(=O)N2CCCC2)oc2c1-c1nn(CC(=O)NC(C)c3ccccc3)cc1CC2 (stereo not given) the results were G9a inh -34%[59 µM], GLS inhibitor 0%, HP1b binding inh 14%, JMJD2A Tudor inconclusive and BAZ2B block inconclusive.
Screening COc1cccc(NC(=O)CN(C)C(C)C(=O)N2CCCCC2)c1 (stereo not given) returned GLS inhibitor -11%, HP1b binding inh inconclusive, L3MBTL1 inh -4% and JMJD2A Tudor 0.32µM*.
`O=C(O)c1ccn(Cn2cnc3ccccc32)n1` gave G9a inh inconclusive, GLS inhibitor -1%, HP1b binding inh 4%, L3MBTL1 inh 6%, JMJD2A Tudor 22µM* and BAZ2B block inconclusive.
For CCC(C)OC(=O)C1=C(C)NC2=C(C(=O)C(C(=O)OC)C(C)C2)C1c1ccc(N(C)C)cc1 (stereo not given) the results were G9a inh 5µM*, GLS inhibitor 4%, HP1b binding inh inconclusive, L3MBTL1 inh -7%, JMJD2A Tudor 18µM* and BAZ2B block inconclusive.
Cc1ccc(CN(Cc2ccco2)C(=O)c2ccco2)cc1 was read as G9a inh -38%, GLS inhibitor -13%, HP1b binding inh -17%, JMJD2A Tudor -26% and BAZ2B block -36%.
`CCOc1cc(CN2CCN(c3cccc(C(F)(F)F)c3)CC2)ccc1OC` gave G9a inh 22µM*, GLS inhibitor 25%, HP1b binding inh inconclusive, JMJD2A Tudor 8.9µM* and BAZ2B block 8.9µM*.
Screening NS(=O)(=O)c1ccc(SCc2ccccc2)nc1 returned GLS inhibitor 0%, HP1b binding inh 29% and JMJD2A Tudor -7%.
For CCOc1ccc(CCNC(=O)c2oc(=O)c3ccccc3c2-c2ccc(C)cc2)cc1OCC the results were G9a inh inconclusive, GLS inhibitor 7%, HP1b binding inh 10% and JMJD2A Tudor -23%.
`COC(=O)c1cccc(-n2sc3ccccc3c2=O)c1` gave G9a inh 8%[0.501 µM], GLS inhibitor 11µM*, HP1b binding inh -28%, L3MBTL1 inh -3%, JMJD2A Tudor 14µM* and BAZ2B block 6.3µM*.
Screening Cc1cccc(N/N=C/c2ccncc2)c1 returned G9a inh 50µM*, GLS inhibitor -26%, HP1b binding inh -9%, JMJD2A Tudor inconclusive and BAZ2B block -39%.
